Bioassay records from PubChem.
A selection: hits, their analogues and other compounds. The true share with any hit is near 0.41%.
N370S GC – N370S glucocerebrosidase modulation, Gaucher chaperone candidate; P04062; N370S GC spleen homogenate, 4MU-glucoside fluorescence; Potency, µM (top dose mostly 59.4 µM), for inactives: top-dose activity change, negative = inhibition, actives largely listed as inhibitors; 330,000 compounds, 0.092% hits;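 further: 0% = full enzyme activity and -100% = no enzyme basal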
GAA spleen mod – inhibits or activates alpha-glucosidase in human spleen homogenate | Potency, µM (top dose mostly 79.9 µM), inactives show at the top dose activity change, negative = inhibition, most hits filed as inhibitors | human spleen homogenate, 4-MU-alpha-glucoside fluorescence | 240,000 compounds, 0.006% hits | P10253;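 further: 0% = enzyme with vehicle and -100% = no enzyme basal signal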
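AC50 values come from Hill-equation fits of concentration-response data, normalized to no-enzyme and full-activity controls. Enzyme source: 1 ug human spleen homogenate; 1 mM fluorogenic 4-MU glucoside, pH 5.0 citrate buffer, 37 C, 40 min.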
Lamin A splicing – modulators of lamin A splicing; AID 1487; Potency, µM (highest dose often 46.1 µM), for inactives: at the top dose ratio change, negative = inhibition, hits mostly inhibitors; HeLa LMNA splicing GFP/RFP minigene ratio, 48 h; 200,000 compounds, 0.01% hits; active means well fitted inhibition curve with a large enough effect in the signal ratio, with a control signal flat, not every such curve was filed as active; inconclusive means small, poorly fitted or top-dose-only effect, or effect the other way, or a change in a side signal; the % refers to the signal ratio
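Read-out is the ratio of GFP to DsRed2 object intensity, acquired by 488 nm laser-scanning cytometry on HeLa lamin A-EGFP minigene reporter cells. Compound incubation 48 hrs at 37 °C in Opti-MEM with 2% FBS; DMSO 0.5% final.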
GAA inh – blocks human lysosomal alpha-glucosidase; 200,000 compounds, 0.005% hits; AID 1466; Potency, µM (highest dose often 76.9 µM), inactives show top-dose activity change, negative = inhibition, actives largely listed as inhibitors; P10253; purified human GAA, 4-MU-alpha-glucoside fluorescence;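 further: plate controls were uninhibited enzyme wells for no effect and no-enzyme background for full effect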
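Human enzyme at 4 nM with 400 uM 4-methylumbelliferyl-alpha-D-pyranoside, citrate/phosphate buffer pH 5.0, 0.005% Tween-20, 20 min at room temperature. Compounds up to 77 uM. 4-MU fluorescence (Ex 365/Em 440) read after NaOH/glycine stop; AC50 from Hill fit.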
GAA glycogen mod – inhibitors or activators of human alpha-glucosidase glycogen cleavage; P10253; recombinant GAA, glycogen substrate, Amplex Red glucose oxidase fluorescence; Potency, µM (doses to about 76.4 µM), without a hit: top-dose activity change, negative = inhibition, hits mostly inhibitors; 300,000 compounds, 0.38% hits;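 further: 0% = full enzyme reaction and -100% = no-enzyme basal signal; the screen sought inhibitors and activators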
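qHTS, 1536-well; enzyme 4 nM final; cpd up to 77 uM; substrate bovine liver glycogen 30 ug; 50 mM citrate/phosphate pH 5.0, 0.01% Tween-20; 37 C, 40 min; Amplex Red detection 45 min RT; Hill fit → AC50.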
Active calls of the source: *; u = inconclusive; x = not tested or not shown; ! = not active in a repeat; [ ] = another dose, or the depositor's remark. Unless noted, the call rests on the fitted dose curve; in most records, active means well fitted curve in the direction sought with a large enough effect; inconclusive means small, poorly fitted or top-dose-only effect, or another doubt; inactive means no such curve, though single readings can be large; an effect the other way counts as inactive or inconclusive. Unless noted, on the % scale 0 is the no-effect control and ±100 the full control effect; potency means the concentration at half of the fitted maximal effect.

SMILES	N370S GC	GAA spleen mod	Lamin A splicing	GAA inh	GAA glycogen mod
CCOC(=O)c1c(C)[nH]c2c1cc(O)c1ccccc12	-7%	-1%	2%	0%	16µM*
Oc1c(Br)cc(Br)cc1-c1nc2ccccc2s1	x	x	x	x	4%[76.3 µM]
Nc1ccccc1C(=O)NNc1c2ccccc2nc2ccccc12	u	1%	x	x	40µM*
COc1ccc(Nc2nnc(-c3ccc(O)cc3)c3ccccc23)cc1	-16%	1%	u	5%	-6%
Cc1cccc(C)c1Nc1c(-c2ccc(N3CCOCC3)cc2)nc2ncccn12	9%	-21%	-5%	6%	20µM*!
COc1cc(/C=N/NC(=O)c2nonc2C)ccc1O	-3%	-2%	x	u	u
COc1ccc(-c2c(C3C4C=CCCC4(C)C(=O)N3Cc3ccccc3)ccc3ccccc23)cc1OC (centres undefined)	-1%	-7%	x	x	x
CCOc1ccc(N(CC(=O)Nc2cc(OC)cc(OC)c2)S(=O)(=O)c2c(C)[nH]c(=O)[nH]c2=O)cc1	u	x	x	x	-22%[76.3 µM]
Cc1ccc(O)c(NC(=O)c2cccc(NC(=O)c3ccco3)c2)c1	-19%	1%	-15%	-6%	13µM*
C[C@@H]1O[C@H](O[C@@H]2C(O)[C@H](O)[C@@H](CO)O[C@H]2Oc2cc(O)c3c(=O)cc(-c4ccc(O)cc4)oc3c2)[C@H](O)[C@H](O)[C@H]1O (some centres undefined)	0%	5%	x	x	x
COc1cc(/C=N/Nc2nc3ccccc3[nH]2)ccc1O	-10%	-19%	-27%	3%	22µM*
COc1ccc(-c2nc3ccccn3c2NCc2ccc3c(c2)OCO3)cc1	-26%	-12%	-7%	-2%	8.8µM*
c1ccc(-c2nc(NC3CCCC3)c3ccccc3n2)cc1	16µM*	x	x	x	x
COc1cc(OC)c(OC)cc1CNc1cc(C)ccc1OC	12%	7%	u	-13%	11µM*
CC(=O)Nc1c(C(=O)O)[nH]c2ccccc12	2%	-5%	-4%	0%	-3%
CN(C)c1ccc2c(-c3ccccc3)c3ccc(=[N+](C)C)cc-3oc2c1	1%	3%	x	x	x
Cc1c(N=Cc2ccc(Cl)o2)c(=O)n(-c2ccccc2)n1C	1%	2%	-3%	-9%	4.5µM*
CNC(=O)c1c(NC(=O)c2ccco2)sc2c1CCCC2	25%	x	x	x	-1%[76.3 µM]
c1cncc(CNc2ncnc3ccc(-c4ccco4)cc23)c1	9%	x	x	x	x
O=c1oc2ccccc2c(Nc2ccc(O)cc2)c1[N+](=O)[O-]	x	-10%	14%[0.0737 µM]	-7%	3.5µM*
Cc1ccc2oc(=O)c(/C=C(\O)c3ccco3)nc2c1	-17%	3%	x	x	u
Cc1ccc(Nc2ncnc3ccccc23)cc1	-26%	3%	3%[46 µM]	2%	-9%
OC(CNc1nc(-c2cccnc2)nc2ccccc12)c1ccccc1 (centres undefined)	10µM*	x	x	x	x
CCOC(=O)C1CCN(c2nc3ccccc3nc2C(C#N)C(=O)NCCc2ccccc2)CC1 (centres undefined)	-14%	-10%	u	-5%[15.4 µM]	14µM*
CCOC(=O)C1(Cc2ccccc2C(F)(F)F)CCN(C(C)CCn2cccn2)CC1 (centres undefined)	11%	1%	x	u	4.5µM*
SMILES	N370S GC	GAA spleen mod	Lamin A splicing	GAA inh	GAA glycogen mod
Cc1ccc(Cl)cc1NC(=O)Cn1cc(S(=O)(=O)Cc2ccccc2Cl)c2ccccc21	x	x	u	x	19%[76.3 µM]
COc1ccc(NC(=O)CS(=O)(=O)c2ccc(C)cc2)c(OC)c1	0%	x	x	x	0%[76.3 µM]
c1ccc(N2CCN(c3nc(-c4cccs4)nc4ccccc34)CC2)cc1	u	7%	u	6%	-2%
Cc1ccc(NC(=O)c2ccc(F)c(S(=O)(=O)NCCc3ccccc3)c2)cc1F	x	x	-17%[46 µM]	x	x
Cc1ccc(F)cc1-c1ccc(C(=O)N=C(N)N)o1	-7%	7%	x	x	x
Cc1cc(C)cc(N2CCn3c2nc2c3c(=O)n(Cc3c(F)cccc3Cl)c(=O)n2C)c1	x	x	1%[46 µM]	x	19%[76.3 µM]
Cc1ccc(/C=N/c2sc3c(c2C#N)CCCCC3)o1	7%	4%	7%	-3%	u
O=[N+]([O-])c1ccc(CSc2ncnc3c2ncn3[C@@H]2O[C@H](CO)[C@H](O)[C@H]2O)cc1	1%	6%	u	x	x
N[C@H](CSSC[C@@H](N)C(=O)O)C(=O)O	-12%	-4%	x	x	x
CC[C@H](C)[C@H](NC(=O)[C@H](Cc1ccccc1)NC(=O)[C@H](CC(C)C)NC(=O)[C@H](CCSC)NC(=O)[C@H](CCC(=O)O)NC(=O)[C@H](CCC(=O)O)NC(=O)[C@H](CC(=O)O)NC(=O)[C@H](CO)NC(=O)[C@@H]1CCCN1C(=O)[C@H](CCCCN)NC(=O)[C@@H](N)[C@@H](C)O)C(=O)N[C@@H](Cc1ccc(O)cc1)C(=O)NCC(=O)N[C@@H](Cc1cnc[nH]1)C(=O)N[C@@H](Cc1ccc(O)cc1)C(=O)N[C@@H](CCCCN)C(=O)N[C@@H](CCC(N)=O)C(=O)N[C@@H](C)C(=O)N[C@H](C(=O)N[C@H](C(=O)NCC(=O)N[C@@H](CC(=O)O)C(=O)N[C@H](C(=O)N[C@@H](CC(N)=O)C(=O)N[C@H](C(=O)N[C@@H](CCC(=O)O)C(=O)N[C@@H](CCCNC(=N)N)C(=O)N1CCC[C@H]1C(=O)NCC(=O)N[C@@H](CCSC)C(=O)N[C@@H](CC(C)C)C(=O)N[C@@H](CC(=O)O)C(=O)N[C@@H](Cc1ccccc1)C(=O)N[C@H](C(=O)O)[C@@H](C)O)[C@@H](C)O)[C@@H](C)CC)C(C)C)[C@@H](C)O	-2%	1%	x	x	x
Cc1cc(C)c2c(-n3cccc3)c(C(=O)NNS(=O)(=O)c3ccccc3)sc2n1	20%	3%	12%	0%	u
Cc1cccc(NC(=S)N(CCCN2CCOCC2)Cc2cn(C)c3ccccc23)c1	7.9µM*	-8%	u	0%	6%
O=c1cc(-c2ccccc2)oc2cc(O)c(O)c(O)c12	u	9%	x	x	x
COCc1cc(C)nc(SCC(=O)c2ccc(O)c(O)c2)c1C#N	-2%	-6%	u	-9%	14µM*
COc1cccc2c(SCC(=O)N/N=C/c3ccc(O)c(O)c3)cc(C)nc12	-19%	8%	x	-9%	3.1µM*
O=S1(=O)N=C(Oc2cccc3ccccc23)c2ccccc21	-5%	4%	2%	-1%	25µM*
Cc1c(N/C=C(\Cl)C(=O)C(F)(F)F)c(=O)n(-c2ccccc2)n1C	-15%	1%	x	-6%	32µM*
